We go through ten compounds from paper PMC5540273 (PLoS ONE, 2017).

Common to all, as to conditions: concentration: 1 μM, replicates: in singlicate; n = 1
Assay [1] concerns ULK2.
The subject of assay [2] is ULK3.
For assay [3], the system named is T1, VEGFR2.
T1 construct: gene KDR

Assay [4] deals with T2, VPS34.
T2 construct: gene PIK3C3

Assay [5] has as its system VRK2.
For assay [6], the system named is WEE1.
The test system of assay [7] is WEE2.
For assay [8], the system named is WNK1.
In assay [9] the test system is WNK2.
Assay [10] relates to WNK3.
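Also: KINOMEscan kinase panel screen.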

`CCc1nc(-c2cccc(C)c2)c(-c2ccnc(NC(=O)c3ccccc3)c2)s1`: the “%Inh” value in [1] came to 9%; in assay [2] it was 14%; in assay [3], 0%; in assay [4] it was 14%; in [5], 0%; in assay [6] it was 0%. Also, the “%Inh” value in [7] is 10%; in assay [8], 0%; in [9], 59%; in assay [10] it was 0%.
Regarding `Fc1cccc(COc2ccc(Nc3ncnc4sc(-c5ccc[nH]5)cc34)cc2Cl)c1` [GW707818], the “%Inh” value in assay [1] came to 0%; in [2] it was 1%; in [3], 8%; in assay [4] it was 0%; in assay [5] it was 26%; in assay [6], 6%. Also, the “%Inh” value was 0% in assay [7], 12% in assay [8], 6% in [9] and 13% in [10].
Take `Cc1cc(N2CCC(NS(=O)(=O)c3ccc(F)cc3)CC2)nc(Nc2cccc(C#N)c2)n1.O=C(O)C(F)(F)F` [GSK1653537]: the “%Inh” value in assay [1] amounted to 0%; in assay [2], 4%; in assay [3], 0%; in [4] it was 0%; in assay [5], 0%; in [6], 10%. For the same compound, the “%Inh” value was 15% in assay [7], 6% in [8], 13% in [9] and 2% in assay [10].
In the case of `O=C(CCO)NCCn1ccc2ncnc(Nc3ccc(Oc4cccc(C(F)(F)F)c4)c(Cl)c3)c21`, the “%Inh” value in assay [1] turned out to be 0%; in assay [2] it was 0%; in assay [3] it was 0%; in assay [4] it was 0%; in assay [5], 0%; in assay [6] it was 1%. For the same compound, the “%Inh” value in assay [7], in [8], in assay [9] and in assay [10] was 0% throughout.
As to `CCCc1ccc(S(=O)(=O)NC2CCN(c3ccnc(Nc4ccc(OC)cc4)n3)C2)cc1` (stereo not shown) [GSK1379737], the “%Inh” value was determined as 0% in assay [1]; 7% in [2]; 0% in assay [3]; 36% in [4]; 4% in [5]; 12% in [6]. The “%Inh” value in assay [7] was found to be 0%; in [8], 8%; in assay [9], 0%; in assay [10], 38%.
As to `COc1ccc(-c2oc3ncnc(N)c3c2-c2ccc(OC)cc2)cc1` [SB-589132], the “%Inh” value in assay [1] is recorded as 0%; in [2], 39%; in [3], 16%; in assay [4], 17%; in [5], 56%; in [6] it was 33%. Moreover, the “%Inh” value in [7] is 0%; in assay [8] it was 22%; in assay [9] it was 35%; in assay [10], 52%.
Regarding `CCn1c(-c2ccncc2)nc2cnccc21` [SB-735216], the “%Inh” value amounted to 8% in [1]; 25% in [2]; 24% in [3]; 25% in assay [4]; 0% in assay [5]; 0% in assay [6]. In addition, the “%Inh” value was found to be 1% in [7], 0% in assay [8], 29% in assay [9] and 21% in [10].
For the compound `CCc1nc(-c2cccc(N(C)S(=O)(=O)c3ccccc3)c2)c(-c2ccnc(Nc3ccc(N4CCN(C(C)=O)CC4)nc3)n2)s1` [GSK1645895], the “%Inh” value is given as 0% in assay [1]; 9% in assay [2]; 31% in assay [3]; 0% in [4]; 0% in [5]; 0% in assay [6]. The “%Inh” value in assay [7] amounted to 0%; in [8] it was 3%; in assay [9] it was 0%; in assay [10] it was 16%.
As for `C[C@@H]1CCN(C(=O)CO)C[C@@H]1N(C)c1ncnc2[nH]ccc12`, the “%Inh” value in assay [1] was determined as 0%; in [2] it was 12%; in assay [3] it was 0%; in assay [4] it was 0%; in assay [5], 0%; in assay [6], 0%. For the same compound, the “%Inh” value in assay [7], in [8], in assay [9] and in assay [10] was 0% in each case.
`NC(=O)c1sc(-n2cnc3ccccc32)cc1OCc1ccccc1F` [GSK1024306]: the “%Inh” value in assay [1] turned out to be 0%; in assay [2], 9%; in assay [3], 6%; in assay [4], 31%; in assay [5], 7%; in [6] it was 7%. The “%Inh” value is on record as 0% in assay [7], 3% in assay [8], 27% in [9] and 23% in [10].
